These results are taken from PubChem BioAssay (Tox21).

Records with an inconclusive call do not appear. Active and inactive are the calls of the source. Calls follow the shape of the dose curve; as a rule, active = well fitted curve in the direction sought with a large enough effect in the repeat runs; inconclusive = weak or mixed curves; inactive = no such curve, though single readings can be large; an effect the other way counts as inactive or inconclusive.
% is scaled to controls: 0 for no effect and ±100 for the full control effect.

The nature of the first experiment: qHTS RealTime-Glo MT Cell Viability Assay in HepG2 cells - 8 hour (AID 1224873). Also: nearly all actives have a fitted effect of over 55% in size. To be noted: RealTime-Glo luminescence; series mostly up to 76.8 µM. In a few lines: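 HepG2 cells mixed with RealTime-Glo MT reagents (NanoLuc plus cell-permeant prosubstrate) were seeded at 600 cells/well, incubated 5 h at 37 C/5% CO2, then pinned with compounds in DMSO; nonlytic luminescence tracked viability during 40 h treatment.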
(In general: qHTS replaces the single test concentration by a dilution series.)
Take `O=C(O)P(=O)(O)O`: the compound was classed as inactive. As for `CC(C)C(C)C`, the call was inactive. In the case of `COc1cc2nc(N3CCN(C(=O)C4CCCO4)CC3)nc(N)c2cc1OC` (stereo not given), the call was inactive. Regarding `CCCc1ncc(C(=O)O)s1`, the outcome was inactive. For `CN(C)CCCN(C)C`, the viability change, negative = cytotoxic is 0.94% [at 6.97 µM] (inactive). As for `BrCCOc1ccccc1`, the result was inactive. Same read-out and setting: for `CN(C)CCc1c[nH]c2ccc(CS(=O)(=O)N3CCCC3)cc12` the value was “inactive”; for `CC(=O)SC[C@@H](C)C(=O)N1CCC[C@H]1C(=O)N[C@@H](Cc1ccccc1)C(=O)O`, “inactive”.

As to `CC(=O)SCC(CC(=O)c1ccc(C)cc1)C(=O)O` (stereo not given), the compound was classed as inactive. Same read-out and setting: for `C/C(=N\O)c1ccc(OCC(=O)N2CCCCC2)cc1` the value was “inactive”; for `C=CC(C)(CCC=C(C)C)OC(=O)C(C)C` (stereo not given), “inactive”; for `Cc1cccc(N)n1`, “inactive”.

As to `CC(=O)Oc1ccc(C(C)=O)cc1`, the call was inactive. Same read-out and setting: for `CC(C)(C)OC(=O)c1ccccc1C(=O)O` the value was “inactive”. The same measure, in the same setting: for `C/C=C(\C)C=O` the value was “inactive”; for `CNC(C)=O`, “inactive”.

As to `NNC(=O)OCc1ccccc1`, the call was inactive. In the case of `CC(C)(C)C(=O)CC(=O)C(C)(C)C`, the compound was called inactive.

As for `COCCCOc1cc(C[C@@H](C[C@H](N)[C@@H](O)C[C@H](C(=O)NCC(C)(C)C(N)=O)C(C)C)C(C)C)ccc1OC`, the compound was classed as inactive.

In the case of `CN(C)c1ccncc1`, the compound was called inactive. Still for that read-out and setting: for `COC(=O)c1ccc(NC(C)=O)cc1OC` the value was “inactive”; for `CO/N=C(\C(=O)O)c1csc(NC(=O)CCl)n1`, “inactive”; for `CC(CN1CC(=O)NC(=O)C1)N1CC(=O)NC(=O)C1` (stereo not given), “inactive”. Still for that read-out and setting: for `CCOCCOCCOC(C)=O` the value was “inactive”; for `CCOC(=O)c1ccc(N(C)C)cc1`, “inactive”; for `O=C(CCBr)N1CCN(C(=O)CCBr)CC1`, “inactive”. On the same count and under the same terms, in the case of `Cc1ccc(Br)cc1` it was “inactive”; in that of `Cc1ccc(O)c(C(=O)c2ccccc2)c1`, “inactive”. For `CC(=O)O[C@@H]1CC2C3CCc4cc(OC(=O)c5ccccc5)ccc4C3CCC2(C)[C@H]1OC(C)=O` (stereo not given in full), the compound was called inactive. Still for that read-out and setting: in the case of `C[Si](C)(C)O[Si](O)(O)O` it was “inactive”. Regarding `Cc1cc(O)c(Cl)cc1C`, the compound was classed as inactive.

In the case of `C[C@@H]1NC(=O)[C@@H](N)CNC(=O)[C@H](C2CCNC(N)=N2)NC(=O)/C(=C/NC(N)=O)NC(=O)[C@H](CNC(=O)C[C@@H](N)CCCN)NC1=O` (stereo not given in full), the viability change, negative = cytotoxic was 3.98% [at 0.29 µM] (inactive). With `C=C(C)C(=O)OCCOC1CC2CC1C1C=CCC21` (stereo not given), the compound was called inactive. Consider `C=CC(=O)OCC[N+](C)(C)C`, for which the compound was called inactive.

Turning to `CC1(C)CC(N)CC(C)(C)N1`, the call was inactive.

As to `CC1=C(O)C(=O)CO1`, the result was inactive. The same measure, in the same setting: in the case of `C[n+]1ccccc1/C=N/O` it was “inactive”.

Another experiment can be described thus: qHTS RealTime-Glo MT Cell Viability Assay in HEK293 cells - 40 hour (AID 1224874). Also: nearly all actives have a fitted effect of over 50% in size. As to conditions: RealTime-Glo luminescence, hits give low values. In a few lines: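 HEK293 + NanoLuc + prosubstrate, 600 cells/well; 5 h, 37 C/5% CO2; compound 23 nL in DMSO by pintool; 37 C; luminescence read at 0, 8, 16, 24, 32 and 40 h time points.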
As for `O=C(O)P(=O)(O)O`, the max response is 10.7% (inactive).

Regarding `CC(C)C(C)C`, the max response was 5.69% (inactive). For the compound `COc1cc2nc(N3CCN(C(=O)C4CCCO4)CC3)nc(N)c2cc1OC` (stereo not given), the max response was -19.2% (inactive). For the compound `CCCc1ncc(C(=O)O)s1`, the max response is 0.25% (inactive). Same read-out and setting: for `CN(C)CCCN(C)C` the value was 0.838% (inactive); for `BrCCOc1ccccc1`, -4.49% (inactive). Turning to `CN(C)CCc1c[nH]c2ccc(CS(=O)(=O)N3CCCC3)cc12`, the max response was 7.03% (inactive). Same read-out and setting: in the case of `CC(=O)SC[C@@H](C)C(=O)N1CCC[C@H]1C(=O)N[C@@H](Cc1ccccc1)C(=O)O` it was 3.03% (inactive).

As for `CC(=O)SCC(CC(=O)c1ccc(C)cc1)C(=O)O` (stereo not given), the max response is -0.0795% (inactive).

`C/C(=N\O)c1ccc(OCC(=O)N2CCCCC2)cc1`: the max response is -11.7% (inactive). On to `C=CC(C)(CCC=C(C)C)OC(=O)C(C)C` (stereo not given), for which the max response was 0.514% (inactive). On the same count and under the same terms, for `Cc1cccc(N)n1` the value was -4.06% (inactive).

In the case of `CC(=O)Oc1ccc(C(C)=O)cc1`, the max response was -8% (inactive). The same measure, in the same setting: in the case of `CC(C)(C)OC(=O)c1ccccc1C(=O)O` it was 0.795% (inactive); in that of `NNC(=O)OCc1ccccc1`, -4.79% (inactive). In the case of `CC(C)(C)C(=O)CC(=O)C(C)(C)C`, the max response is -12.1% (inactive).

For the compound `COCCCOc1cc(C[C@@H](C[C@H](N)[C@@H](O)C[C@H](C(=O)NCC(C)(C)C(N)=O)C(C)C)C(C)C)ccc1OC`, the max response is 2.37% (inactive). Still for that read-out and setting: in the case of `CN(C)c1ccncc1` it was -16.5% (inactive); in that of `COC(=O)c1ccc(NC(C)=O)cc1OC`, 3.94% (inactive). Turning to `CO/N=C(\C(=O)O)c1csc(NC(=O)CCl)n1`, the max response was 0.384% (inactive). On the same count and under the same terms, in the case of `CC(CN1CC(=O)NC(=O)C1)N1CC(=O)NC(=O)C1` (stereo not given) it was -4.03% (inactive); in that of `CCOCCOCCOC(C)=O`, 7.47% (inactive). The same measure, in the same setting: for `CCOC(=O)c1ccc(N(C)C)cc1` the value was -8.74% (inactive); for `O=C(CCBr)N1CCN(C(=O)CCBr)CC1`, 1.87% (inactive); for `Cc1ccc(Br)cc1`, 0.938% (inactive).

Take `Cc1ccc(O)c(C(=O)c2ccccc2)c1`: the max response is -5.5% (inactive).

For `CC(=O)O[C@@H]1CC2C3CCc4cc(OC(=O)c5ccccc5)ccc4C3CCC2(C)[C@H]1OC(C)=O` (stereo not given in full), the max response is 0.184% (inactive). Still for that read-out and setting: for `Cc1cc(O)c(Cl)cc1C` the value was -1.07% (inactive); for `C[C@@H]1NC(=O)[C@@H](N)CNC(=O)[C@H](C2CCNC(N)=N2)NC(=O)/C(=C/NC(N)=O)NC(=O)[C@H](CNC(=O)C[C@@H](N)CCCN)NC1=O` (stereo not given in full), 0.0952% (inactive); for `C=C(C)C(=O)OCCOC1CC2CC1C1C=CCC21` (stereo not given), 0.272% (inactive). Still for that read-out and setting: for `CC1(C)CC(N)CC(C)(C)N1` the value was 16.7% (inactive); for `CC1=C(O)C(=O)CO1`, 0.017% (inactive); for `C[n+]1ccccc1/C=N/O`, 0.0286% (inactive).
